# About 410 targets per protein were measured; listed, in parts, are those with the strongest signals and a random draw of the rest.
# Tests used:
# Assay in all cases: glycan array binding signal (z-score within array); higher = stronger binding
# Conditions in all cases: glycan notation: IUPAC condensed, linker removed
# [1] = target: Fuc(a1-2)Gal(b1-3)GlcNAc(b1-2)Man(a1-3)[Fuc(a1-2)Gal(b1-3)GlcNAc(b1-2)Man(a1-6)]Man(b1-4)GlcNAc(b1-4)[Fuc(a1-6)]GlcNAc
# Outline: (§1)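 From the Consortium for Functional Glycomics database, 3228 arrays were curated, keeping only those whose protein sequence was available. Binding is given as a within-array Z-score averaged across arrays sharing a protein sequence and across linkers. Negative Z-scores can be read as non-binding.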
# [2] = target: Fuc(a1-2)Gal(b1-3)GlcNAc(b1-3)GalNAc
# Outline: as §1
# [3] = target: Fuc(a1-2)Gal(b1-4)[Fuc(a1-3)]GlcNAc(b1-2)Man(a1-3)[Fuc(a1-2)Gal(b1-4)[Fuc(a1-3)]GlcNAc(b1-2)Man(a1-6)]Man(b1-4)GlcNAc(b1-4)[Fuc(a1-6)]GlcNAc
# Outline: as §1
# [4] = target: Fuc(a1-2)Gal3S(b1-4)GlcNAc
# Outline: as §1
# [5] = target: Fuc(a1-2)[Gal(a1-3)]Gal(b1-4)GlcNAc(b1-3)[Fuc(a1-2)[Gal(a1-3)]Gal(b1-4)GlcNAc(b1-6)]GalNAc
# Outline: as §1
# [6] = target: Fuc(a1-2)[GalNAc(a1-3)]Gal(b1-3)GlcNAc
# Outline: as §1
# [7] = target: Fuc(a1-2)[GalNAc(a1-3)]Gal(b1-4)GlcNAc(b1-2)Man(a1-3)[Fuc(a1-2)[GalNAc(a1-3)]Gal(b1-4)GlcNAc(b1-2)Man(a1-6)]Man(b1-4)GlcNAc(b1-4)[Fuc(a1-6)]GlcNAc
# Outline: as §1
# [8] = target: Fuc(a1-4)GlcNAc
# Outline: as §1
# [9] = target: Gal(a1-3)Gal(b1-3)GlcNAc(b1-3)GalNAc
# Outline: as §1
# [10] = target: Gal(a1-3)Gal(b1-3)[Fuc(a1-4)]GlcNAc(b1-2)Man(a1-3)[Gal(a1-3)Gal(b1-3)[Fuc(a1-4)]GlcNAc(b1-2)Man(a1-6)]Man(b1-4)GlcNAc(b1-4)GlcNAc
# Outline: as §1
# [11] = target: Gal(a1-3)Gal(b1-4)GlcNAc(b1-2)Man(a1-3)[Gal(a1-3)Gal(b1-4)GlcNAc(b1-2)Man(a1-6)]Man(b1-4)GlcNAc(b1-4)GlcNAc
# Outline: as §1
# [12] = target: Gal(a1-4)Gal(b1-4)GlcNAc(b1-2)Man(a1-3)[Gal(a1-4)Gal(b1-4)GlcNAc(b1-2)Man(a1-6)]Man(b1-4)GlcNAc(b1-4)GlcNAc
# Outline: as §1
# [13] = target: Gal(b1-3)GlcNAc6S
# Outline: as §1
# [14] = target: Gal(b1-3)[Fuc(a1-4)]GlcNAc
# Outline: as §1
# [15] = target: Gal(b1-4)GalNAc(a1-3)[Fuc(a1-2)]Gal(b1-4)GlcNAc
# Outline: as §1
# [16] = target: Gal(b1-4)GlcNAc(b1-2)Man
# Outline: as §1
# [17] = target: Gal(b1-4)GlcNAc(b1-3)Gal(b1-4)GlcNAc(b1-2)Man(a1-3)[Gal(b1-4)GlcNAc(b1-3)Gal(b1-4)GlcNAc(b1-2)Man(a1-6)]Man(b1-4)GlcNAc(b1-4)GlcNAc
# Outline: as §1
# [18] = target: Gal(b1-4)GlcNAc(b1-3)Gal(b1-4)GlcNAc(b1-3)Gal(b1-4)GlcNAc(b1-2)Man(a1-3)[Gal(b1-4)GlcNAc(b1-3)Gal(b1-4)GlcNAc(b1-3)Gal(b1-4)GlcNAc(b1-2)Man(a1-6)]Man(b1-4)GlcNAc(b1-4)GlcNAc
# Outline: as §1
# [19] = target: Gal(b1-4)GlcNAc(b1-3)Gal(b1-4)GlcNAc(b1-3)Gal(b1-4)GlcNAc(b1-3)Gal(b1-4)GlcNAc(b1-2)Man(a1-3)[Gal(b1-4)GlcNAc(b1-3)Gal(b1-4)GlcNAc(b1-3)Gal(b1-4)GlcNAc(b1-3)Gal(b1-4)GlcNAc(b1-2)Man(a1-6)]Man(b1-4)GlcNAc(b1-4)GlcNAc
# Outline: as §1
# [20] = target: Gal(b1-4)GlcNAc(b1-3)Gal(b1-4)GlcNAc(b1-3)Gal(b1-4)GlcNAc(b1-3)Gal(b1-4)GlcNAc(b1-2)Man(a1-3)[Gal(b1-4)GlcNAc(b1-3)Gal(b1-4)GlcNAc(b1-3)Gal(b1-4)GlcNAc(b1-3)Gal(b1-4)GlcNAc(b1-2)Man(a1-6)]Man(b1-4)GlcNAc(b1-4)[Fuc(a1-6)]GlcNAc
# Outline: as §1
# [21] = target: Gal(b1-4)GlcNAc(b1-3)Gal(b1-4)GlcNAc(b1-3)Gal(b1-4)GlcNAc(b1-3)Gal(b1-4)GlcNAc(b1-3)Gal(b1-4)GlcNAc(b1-2)Man(a1-3)[Gal(b1-4)GlcNAc(b1-3)Gal(b1-4)GlcNAc(b1-3)Gal(b1-4)GlcNAc(b1-3)Gal(b1-4)GlcNAc(b1-3)Gal(b1-4)GlcNAc(b1-2)Man(a1-6)]Man(b1-4)GlcNAc(b1-4)[Fuc(a1-6)]GlcNAc
# Outline: as §1
# [22] = target: Gal(b1-4)GlcNAc(b1-3)Gal(b1-4)GlcNAc(b1-3)[Gal(b1-4)GlcNAc(b1-3)Gal(b1-4)GlcNAc(b1-6)]GalNAc
# Outline: as §1
# [23] = target: Gal6S(b1-3)GlcNAc6S
# Outline: as §1
# [24] = target: Gal6S(b1-4)GlcNAc
# Outline: as §1
# [25] = target: GalNAc(a1-3)GalNAc(b1-3)Gal(a1-4)Gal(b1-4)Glc
# Outline: as §1
# [26] = target: GalNAc(b1-3)Gal(a1-4)Gal(b1-4)GlcNAc
# Outline: as §1
binder,measurement,setting,value
TIM1 (protein) ADGIQSVKVGGEAGPSVTLPCHYSGAVTSMCWNRGSCSLFTCQNGIVWTNGTHVTYRKDTRYKLLGDLSRRDVSLTIENTAVSDSGVYCCRVEHRGWFNDMKITVSLEIVPPHHHHHH,glycan array binding signal (z-score),[1],-0.132
same,glycan array binding signal (z-score),[2],-0.153
same,glycan array binding signal (z-score),[3],0.121
same,glycan array binding signal (z-score),[4],-0.264
same,glycan array binding signal (z-score),[5],1.94
same,glycan array binding signal (z-score),[6],-0.189
same,glycan array binding signal (z-score),[7],-0.187
same,glycan array binding signal (z-score),[8],8.15
same,glycan array binding signal (z-score),[9],-0.169
same,glycan array binding signal (z-score),[10],0.01
same,glycan array binding signal (z-score),[11],0.343
same,glycan array binding signal (z-score),[12],-0.176
same,glycan array binding signal (z-score),[13],-0.212
same,glycan array binding signal (z-score),[14],-0.25
same,glycan array binding signal (z-score),[15],-0.212
same,glycan array binding signal (z-score),[16],0.009
same,glycan array binding signal (z-score),[17],7.65
same,glycan array binding signal (z-score),[18],3.39
same,glycan array binding signal (z-score),[19],0.208
same,glycan array binding signal (z-score),[20],0.223
same,glycan array binding signal (z-score),[21],-0.05
same,glycan array binding signal (z-score),[22],2.45
same,glycan array binding signal (z-score),[23],-0.043
same,glycan array binding signal (z-score),[24],-0.175
same,glycan array binding signal (z-score),[25],-0.178
same,glycan array binding signal (z-score),[26],0.287
